# Gli-Sufu block – Gli-Sufu pathway antagonism | Sufu-KO-LIGHT fibroblasts, Gli luciferase reporter luminescence | inhibition, % at 5 µM | 0.74% of 340,000 active;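 active = inhibition above about 55%, limit read from the data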;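 also: 0% = DMSO-treated cells and 100% = wells with medium but no cells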
# aSyn UTR inh – 5' untranslated region of α-synuclein, MLPCN primary screen. alpha-synuclein 5'UTR reporter, inhibitor activity. inhibition, % (tested at 7.5 µM). 0.82% of 300,000 active; in the data active = inhibition above about 60%; inconclusive = no clear call, values can overlap the other calls;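 also: H4 neuroglioblastoma cells stably carrying SNCA 5'UTR luciferase fusion; 0% = DMSO wells and 100% = positive control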
# Mdm2 MdmX PPI – human Mdm2/MdmX binding inhibition. 3% of 330,000 active. AID 485346. inhibition, % at 8 µM. SaOS-2 split-luciferase Mdm2/MdmX complementation, luminescence;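 active = inhibition of at least 50% at 8 µM in the primary screen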
# Target sequence (O15151 whole entry, looked up): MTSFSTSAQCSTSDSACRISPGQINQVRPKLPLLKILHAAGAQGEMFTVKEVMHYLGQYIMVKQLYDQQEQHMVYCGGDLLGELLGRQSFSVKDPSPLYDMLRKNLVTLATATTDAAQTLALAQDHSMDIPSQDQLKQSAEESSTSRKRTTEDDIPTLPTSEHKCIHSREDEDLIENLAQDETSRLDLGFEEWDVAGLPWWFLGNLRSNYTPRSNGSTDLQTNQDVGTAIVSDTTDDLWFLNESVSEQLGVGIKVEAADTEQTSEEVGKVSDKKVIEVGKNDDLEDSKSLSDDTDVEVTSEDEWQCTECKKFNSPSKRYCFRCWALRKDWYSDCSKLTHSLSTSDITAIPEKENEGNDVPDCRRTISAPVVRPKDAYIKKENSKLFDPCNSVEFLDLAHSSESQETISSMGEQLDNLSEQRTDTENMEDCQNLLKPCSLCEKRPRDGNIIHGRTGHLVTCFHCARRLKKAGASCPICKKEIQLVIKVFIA
# Target sequence (Q00987 whole entry, looked up): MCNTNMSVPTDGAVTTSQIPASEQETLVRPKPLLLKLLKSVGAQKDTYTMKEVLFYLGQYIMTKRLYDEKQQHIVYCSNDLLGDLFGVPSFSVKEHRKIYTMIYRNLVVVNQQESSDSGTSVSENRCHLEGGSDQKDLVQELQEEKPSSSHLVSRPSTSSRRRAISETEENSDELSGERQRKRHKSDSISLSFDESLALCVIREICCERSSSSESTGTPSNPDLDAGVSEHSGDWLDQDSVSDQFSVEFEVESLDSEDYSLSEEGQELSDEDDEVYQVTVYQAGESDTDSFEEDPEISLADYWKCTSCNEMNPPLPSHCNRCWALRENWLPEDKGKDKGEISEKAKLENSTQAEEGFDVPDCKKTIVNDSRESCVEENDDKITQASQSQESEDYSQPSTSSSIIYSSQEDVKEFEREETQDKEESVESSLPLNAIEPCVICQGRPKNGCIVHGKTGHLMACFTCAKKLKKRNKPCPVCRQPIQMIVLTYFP
# 697 NFkB inh – inhibitors of the PMA/ionomycin-induced NF-kB reporter in 697 B cells. 697 B-cell NF-kB luciferase reporter, 16 h. inhibition, % at 4 µM. 0.33% of 330,000 active. AID 435022; in the data active = inhibition above about 35%
# Jurkat NFkB inh – lowers PMA/ionomycin-induced NF-kB signal in Jurkat cells; inhibition, % at 4 µM; PMA/ionomycin-induced NF-kB luciferase reporter, luminescence; 0.53% of 330,000 active; AID 435003; in the data active = inhibition above about 50%
# KLF5 inh – inhibitors of KLF5 expression; DLD-1 KLF5 promoter-luciferase reporter, luminescence; inhibition, % at 5 µM; AID 1700; 0.23% of 290,000 active;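 active = inhibition above a per-plate limit of that plate's mean compound inhibition plus 3 SD, cut at about 60% in these data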;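 also: 0% = DMSO wells and 100% = LY294002 at 200 µM; higher means less KLF5 promoter-driven luciferase light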
# Mdm2 MdmX conf – confirmation of human Mdm2/MdmX interaction inhibitors; shares compounds with Mdm2 MdmX PPI; Mdm2-MdmX binding, luminescent assay; inhibition, % at 8 µM; 55% of 10,000 active; AID 489028; in the data active = inhibition above about 40%
# Full FLuc ctr – counter-screen for Mdm2/MdmX inhibitors: full-length luciferase | shares compounds with Mdm2 MdmX PPI | SaOS-2 full-length luciferase counterscreen, luminescence | inhibition, % at 8 µM | 77% of 6,200 active | AID 504607;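 active = mean inhibition at 8 µM reaching about 37%, which flags the compound as non-specific, limit read from the data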;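 also: p53-null SaOS-2 cells with luciferase driven by a doxycycline-inducible promoter; compound on cells about two nights before reading with doxycycline added after day one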
# * hit, by the source's call; u = inconclusive; x = not tested or not shown. Only some compounds are listed: those with a hit (about 4.1% of all), similar ones and a draw of the others.
SMILES,Gli-Sufu block,aSyn UTR inh,Mdm2 MdmX PPI,697 NFkB inh,Jurkat NFkB inh,KLF5 inh,Mdm2 MdmX conf,Full FLuc ctr
CC1(C)CC(=O)C2=C(C1)OC1=C(C(=O)CC(C)(C)C1)C2c1ccc(O)cc1O,-0.3,-11.1,99.5*,15.1,-3.5,-12.4,83.0*,50.5*
CC(C)NC(=O)c1ccccc1NC(=O)/C=C/c1cccc([N+](=O)[O-])c1,-0.5,63.0*,75.3*,2.7,12.9,-16.0,11.2,x
Cc1nn(C(C)C(=O)NCc2ccco2)c(C)c1[N+](=O)[O-] (centres undefined),6.4,4.3,7.3,18.4,8.2,-2.4,x,x
O=C(Nc1nc2ccccc2s1)c1cc(-c2ccco2)nc2ccccc12,-6.6,10.6,66.2*,-21.3,15.5,3.1,45.2*,55.4*
COc1ccc(OCCn2cc(/C=C(\C#N)C(=O)NCc3ccco3)c3ccccc32)cc1,-8.6,45.6,74.7*,15.2,3.1,12.8,42.1*,50.7*
O=C(/C=C/c1ccccc1Br)c1ccc2c(c1)OCO2,16.0,-7.0,-12.6,-33.6,-22.4,-45.1,x,x
O=C(N[C@@H](Cc1ccccc1)C(=O)OCc1ccccc1)c1nc[nH]c1C(=O)N1CCN(c2ccccc2)CC1,-2.0,-1.5,65.1*,-41.9,-12.0,x,-15.3,x
COc1ccc2[nH]c3c(c2c1)CCN1C(=O)C(CC(=O)NCC24CC5CC(CC(C5)C2)C4)C[C@H](C(=O)N2CCCCC2)[C@@]31C (some centres undefined),4.8,x,36.6,13.2,x,x,x,x
Cc1cc2c(cc1C)N(C(=O)CSc1nncn1C)C(C)(C)c1ssc(=S)c1-2,2.0,17.4,17.6,-2.7,29.9,-4.7,x,x
CCCOc1ccc(CNC(=O)C2CCN(C(=O)N3CCOc4ccccc43)CC2)cc1,-0.1,31.9,50.6*,-5.0,14.3,-0.6,-0.3,x
Cc1cc(/C=C2\SC(=S)N(C)C2=O)c(C)n1-c1ccccc1O,1.7,-125.8,85.6*,-145.4,-29.2,x,89.5*,108.2*
O=C(N/N=C/c1ccccc1)c1cccc2ccccc12,-9.4,-21.9,-13.8,0.4,10.6,x,x,x
Cc1nn(-c2ccccc2Cl)c2sc(C(=O)Nc3nnc(C4CC4)s3)cc12,-3.2,-8.7,73.6*,0.6,-3.6,-2.2,7.3,x
COc1cc(-c2nc(-c3ccccc3)c(-c3cc([N+](=O)[O-])ccc3C)[nH]2)cc(OC)c1OC,-13.8,11.6,68.7*,18.6,6.8,10.2,29.6,x
CCOC(=O)C1=CN(Cc2cccc(F)c2)S(=O)(=O)N(CC)C1c1ccc(C(F)(F)F)cc1 (centres undefined),3.6,x,22.6,-8.5,x,x,x,x
O=C(NCC1CCCO1)c1sc2ccccc2c1Cl (centres undefined),-68.1,-105.6,-101.5,-73.8,-78.3,-55.0,x,x
COc1ccccc1N(CC(=O)N/N=C/c1c(O)ccc2ccccc12)S(C)(=O)=O,28.4,u,77.0*,-2.9,30.7,12.4,77.2*,26.2
O=C(CNC(=O)c1cccs1)Nc1ccncc1,-4.6,-13.2,8.0,14.8,16.5,x,x,x
Cc1ccc(C)c(N(CC(=O)NCc2ccco2)C(=O)CCC(=O)Nc2nccs2)c1,11.1,15.1,-6.0,-7.8,-18.0,1.9,x,x
Cc1cccc(NC(=S)N=Nc2c(O)n(CN3CCOCC3)c3ccccc23)c1C,1.6,49.3,35.5,17.5,11.1,10.3,x,x
COc1c(Br)cc([N+](=O)[O-])c(OC)c1C(=O)NC(=O)Nc1cc(Cl)cc(Cl)c1,2.0,49.3,85.2*,-39.5,30.2,11.3,78.8*,85.4*
Cc1ccc(C(=O)N2C(CC(=O)Nc3ccc(Cl)cc3)C(=O)NC3CCCCC32)cc1 (centres undefined),4.8,-71.9,53.8*,14.8,24.8,-2.9,54.8*,24.8
CSCCC(NS(=O)(=O)c1ccc(Cl)cc1)C(=O)OCC(=O)NC1CC1 (centres undefined),31.6,-3.9,-0.8,-25.2,-0.4,-12.6,x,x
O=CN/N=C/c1c(O)ccc2ccccc12,-1.7,50.4,50.4*,5.7,17.6,-8.6,29.5,x
Cc1ccc(-n2c(SCC(=O)N/N=C/c3c(C)nn(-c4ccccc4)c3C)nc3ccccc3c2=O)cc1,2.9,27.1,65.7*,24.2,17.0,7.2,46.8*,67.8*
SMILES,Gli-Sufu block,aSyn UTR inh,Mdm2 MdmX PPI,697 NFkB inh,Jurkat NFkB inh,KLF5 inh,Mdm2 MdmX conf,Full FLuc ctr
O=[N+]([O-])c1cccnc1N/N=C/c1ccccc1O,28.1,48.1,47.4,-119.8,-16.1,-45.1,x,x
Cn1cnc(S(=O)(=O)N2CCN(c3cccc(C(F)(F)F)c3)CC2)c1,-24.3,5.8,9.9,-6.8,-7.6,-20.6,x,x
CC(C)(C#N)NC(=O)C1CCCN1S(=O)(=O)c1ccc2ccccc2c1 (centres undefined),4.6,-23.6,32.6,-31.2,15.4,-26.4,x,x
COc1ccc(/C=C2/NC(=O)N(Cc3ccccc3F)C2=O)cc1OC,12.6,19.9,85.0*,18.7,-0.9,17.5,7.0,x
COc1ccc(COc2cc(-c3cccc(OC)c3)nc3ccc(NC(=O)c4ccc(OC)cc4)cc23)cc1,18.8,17.9,52.3*,20.8,30.8,1.2,40.1*,62.1*
Cc1c(C(=O)Nc2ccc(Cl)cc2)c2ccccn2c1C(=O)c1ccccc1,1.9,-15.5,59.0*,15.4,1.2,-25.7,-0.2,x
C/C(CC(=O)Nc1cc(C)ccn1)=N\NC(=O)c1cccc(C)c1O,9.2,-62.9,65.8*,-88.5,18.5,-8.2,45.8*,120.8*
CCCn1c(=O)c2[nH]c(-c3ccc(OCC(=O)Nc4ccc(C#N)cc4)cc3)nc2n(CCC)c1=O,-7.5,x,53.1*,23.1,2.7,x,22.0,x
CC1CCC2(CC1)OCC1(CCC3(COC4(CCC(C)CC4)OC3)C1=O)CO2 (centres undefined),3.4,-3.0,-6.9,-9.4,5.2,-7.9,x,x
O=C(Nc1nc(-c2nc3ccccc3s2)cs1)c1ccco1,-22.0,-160.6,72.6*,-62.9,-36.2,-44.2,-14.8,x
COc1ccc(C(=O)c2c(C(F)(F)F)oc3c2C(=O)c2ccccc2C3=O)cc1,26.8,109.0*,78.0*,-28.8,13.1,-13.2,66.2*,53.7*
O=C(CCC1CCN(C(=O)c2ccco2)CC1)NCc1ccc(F)cc1,-9.7,-3.4,2.4,20.9,-10.2,10.7,x,x
CCC1CCCCN1CCCCOc1cccc(Cl)c1 (centres undefined),6.6,5.6,21.4,4.0,2.9,-26.2,x,x
CC1CC(C)C(=O)C(C(CC2CC(=O)NC(=O)C2)OC(=O)CC(=O)c2ccccc2)C1 (centres undefined),42.2,x,x,x,x,x,x,x
CCCNC(=O)C(Cc1ccc(F)cc1)NC(=O)c1ccccc1 (centres undefined),-2.9,x,14.1,4.1,-14.6,x,x,x
O=C1/C(=N\S(=O)(=O)c2cccs2)C([n+]2ccc(CCCc3ccccc3)cc2)=C([O-])c2ccccc21,3.3,91.1*,82.9*,-5.5,28.3,-40.1,52.4*,41.3*
CCC1(c2ccccc2)NC(=O)N(CC(=O)NNC(=O)c2ccc(F)cc2)C1=O (centres undefined),-14.7,x,1.8,7.6,21.2,x,x,x
C=C(C)Cn1c(SCC)nc2ccccc2c1=O,6.4,20.5,9.3,-11.6,-6.1,-20.1,x,x

# Bioassay records: PubChem BioAssay, several laboratories
